As usually defined, the Inhibition is how much of the control response was suppressed. A lower Inhibition goes with a weak effect.

Holding throughout (format): functional
Assay [1] concerns Plasmodium falciparum. Briefly: GSK_TCMDC: Inhibition of Plasmodium falciparum 3D7 in whole red blood cells, using parasite LDH activity as an index of growth. Test compounds present at 2uM.
Assay [2] deals with Plasmodium falciparum. Briefly: GSK_TCMDC: Inhibition of Plasmodium falciparum Dd2 in whole red blood cells, using parasite LDH activity as an index of growth. Test compounds present at 2uM.
The next assay relates to HepG2. Briefly: GSK_TCMDC: Percent inhibition of human HepG2 cell line. Test compounds present at 10uM.

With `Cc1ccccc1CCNC(=O)c1cnc(N2CCN(c3ccncc3)CC2)c(Cl)c1.O=C(O)C(F)(F)F`, the Inhibition in the assay on Plasmodium falciparum [1] is reported as 100%; with Plasmodium falciparum [2], 95%; in the assay with HepG2, 36%.
For the compound `C=C(C)COc1ccc(-c2n[nH]c(C(F)(F)F)c2-c2ccccc2OC)c(O)c1`, the values for the Inhibition in the assay with Plasmodium falciparum [1], with Plasmodium falciparum [2] and with HepG2 were 98%, 72% and 19%, respectively.
For `O=C(Nc1cccc(-c2cccc(-c3ccc(F)cc3)n2)c1)c1ccc([N+](=O)[O-])o1`, the Inhibition in the assay with Plasmodium falciparum [1] turned out to be 99%; in the assay on Plasmodium falciparum [2], 42%; with HepG2, 100%.
Turning to `CC(C)c1ccc(C=CC(=O)N2CCC(CCN3CCC(c4c[nH]c5ccccc45)CC3)CC2)cc1`, the Inhibition in the assay with Plasmodium falciparum [1] came to 93%; with Plasmodium falciparum [2], 11%; in the assay on HepG2, 85%.
As to `c1ccc(CN2CCc3cc4nccc(N5CCNCC5)c4cc32)cc1`, the values for the Inhibition in the assay with Plasmodium falciparum [1], with Plasmodium falciparum [2] and in the assay with HepG2 were 100%, 99% and 9%, respectively.
Take `O=C(O)C(F)(F)F.OCC1CCCCN1Cc1cccc(-c2cccc(-c3nc4ccccc4[nH]3)c2)c1` (stereo not given): the figures for the Inhibition with Plasmodium falciparum [1], in the assay with Plasmodium falciparum [2] and in the assay with HepG2 were 95%, 4% and 24%, respectively.
For `NC1CCN(c2nc(NCCCc3ccc(O)cc3)nc(NCc3cccc4ccccc34)n2)CC1.O=C(O)C(F)(F)F`, in that order: 100%, 2% and 12%.
Taken in the same sequence, the figures for `Cl.O=c1cc(NCCCNC2CCOc3c(I)cc(Cl)cc32)[nH]c2ccccc12` (stereo not given) were 96%, 48% and 0%.
With `COc1cccc(OCC2CCCN(CCCCNC(=O)c3ccc(NC(=O)c4ccc(Cl)cc4)cc3)C2)c1` (stereo not given), the Inhibition is given as 100% in the assay with Plasmodium falciparum [1], 49% in the assay on Plasmodium falciparum [2] and 33% in the assay with HepG2.
In the case of `CC(C)NCc1cccc(-c2ccc(NC(=O)c3ccc(C#N)cc3)cc2)c1.O=C(O)C(F)(F)F`, the values for the Inhibition in the assay with Plasmodium falciparum [1], in the assay on Plasmodium falciparum [2] and in the assay on HepG2 were 99%, 8% and 15%, respectively.
Take `CC1CCN(CCNC(=O)c2ccc3c(=O)n(Cc4ccc(Cl)cc4)c(=S)[nH]c3c2)CC1`: the Inhibition with Plasmodium falciparum [1] came out at 100%; with Plasmodium falciparum [2], 75%; in the assay on HepG2 it was 6%.
Take `CCOC(=O)C(=CNc1ccc(Cc2cnc(N)nc2N)cc1CC)C(=O)OCC`: the results for the Inhibition with Plasmodium falciparum [1], in the assay on Plasmodium falciparum [2] and in the assay with HepG2 were 87%, 7% and 47%, respectively.
For the compound `CNC(=O)c1cnc(Nc2ccc(N3CCN(C)CC3)cc2)nc1Nc1cccc(OC(C)C)c1.O=C(O)C(F)(F)F`, the figures for the Inhibition in the assay with Plasmodium falciparum [1], in the assay on Plasmodium falciparum [2] and with HepG2 were 100%, 100% and 16%, respectively.
`O=C(Nc1ccc(-c2cccc(-c3nc4cc(F)ccc4[nH]3)c2)cc1)c1cnn2cccnc12`: the Inhibition is listed as 98% with Plasmodium falciparum [1], 25% in the assay with Plasmodium falciparum [2] and 10% in the assay with HepG2.
Turning to `O=C(/C=C/c1ccc(Cl)c(Cl)c1)NC1CCC(CN2CCC(c3cc4ccccc4[nH]3)CC2)CC1` (stereo not given), the Inhibition with Plasmodium falciparum [1] is listed as 96%; in the assay on Plasmodium falciparum [2], 0%; in the assay with HepG2, 19%.
For `CS(=O)(=O)O.FC(F)(F)COc1ccc2ccccc2c1CNCCCCCCNCc1c(OCC(F)(F)F)ccc2ccccc12`, in that order: 100%, 95% and 99%.
For the compound `COc1ccccc1CCNc1ncc(F)c(N[C@@H](Cc2ccccc2)C(=O)NCCc2ccccc2)n1.O=C(O)C(F)(F)F`, the Inhibition with Plasmodium falciparum [1] is on record as 90%; with Plasmodium falciparum [2], 83%; in the assay on HepG2, 7%.
With `COc1ccc(C2=C(Nc3ccc4oc5ccccc5c4c3)c3ccccc3C2=O)cc1`, the figures for the Inhibition in the assay with Plasmodium falciparum [1], in the assay on Plasmodium falciparum [2] and in the assay on HepG2 were 93%, 92% and 9%, respectively.
In the case of `O=C(Nc1cccc(CN2CCCN(Cc3ccc(O)cc3)CC2)c1)c1cc(F)cc(F)c1.O=C(O)C(F)(F)F`, the results for the Inhibition with Plasmodium falciparum [1], with Plasmodium falciparum [2] and in the assay on HepG2 were 100%, 13% and 15%, respectively.
Regarding `COc1cc(C(=O)NCCCN2CCN(c3cccc(Cl)c3)CC2)ccc1-c1nc2cc(Cl)c(F)cc2[nH]1`, the results for the Inhibition in the assay on Plasmodium falciparum [1], in the assay on Plasmodium falciparum [2] and in the assay with HepG2 were 100%, 81% and 15%, respectively.
Regarding `O=C(NC1CCN(Cc2ccccc2)CC1)c1cccc(Nc2nc(-c3ccccc3)cs2)c1`, the figures for the Inhibition in the assay with Plasmodium falciparum [1], in the assay on Plasmodium falciparum [2] and with HepG2 were 84%, 3% and 70%, respectively.
Regarding `Cc1cnc(C(=O)Nc2ccc(-c3cccc(-c4nc5ccccc5[nH]4)c3)cc2)cn1`, the Inhibition with Plasmodium falciparum [1] was found to be 93%; with Plasmodium falciparum [2] it was 8%; in the assay on HepG2 it was 77%.
For `COc1ccc(C=NN=c2cc(C)[nH]c3ccccc23)cc1OC`, in that order: 91%, 8% and 19%.
For the compound `COc1ccc2c(OC)c(CNCCCCCCNCc3ccc4cc(OC)ccc4c3OC)ccc2c1.CS(=O)(=O)O`, the Inhibition was 98% with Plasmodium falciparum [1], 49% in the assay on Plasmodium falciparum [2] and 100% in the assay with HepG2.
With `CC(=O)Nc1ccc(CNCCc2ccc(NC(=O)c3cc(Cl)cc(Cl)c3)cc2)cc1`, the Inhibition is 100% with Plasmodium falciparum [1], 31% in the assay on Plasmodium falciparum [2] and 10% in the assay with HepG2.
Take `O=C(/C=C/c1ccc(Cl)c(Cl)c1)NCCCCCN1CCCC(C(=O)Nc2cccc(Cl)c2)C1` (stereo not given): the Inhibition with Plasmodium falciparum [1] is listed as 99%; in the assay on Plasmodium falciparum [2] it was 2%; in the assay with HepG2, 41%.
For the compound `CN(C)CCOc1cc(NC(=O)Nc2cccc3c(-c4ccncc4)cccc23)ccc1I.Cl`, the results for the Inhibition in the assay with Plasmodium falciparum [1], in the assay with Plasmodium falciparum [2] and in the assay on HepG2 were 100%, 28% and 20%, respectively.
Regarding `CC(=O)Nc1ccc(C(=O)Nc2cccc(-c3ccc(-c4nc5cc(F)ccc5[nH]4)s3)c2)cn1`, the Inhibition was found to be 100% in the assay on Plasmodium falciparum [1], 97% in the assay with Plasmodium falciparum [2] and 33% in the assay with HepG2.
Taken in the same sequence, the figures for `COc1ccccc1Cc1c(C)nc2nc(N)nc(N)c2c1C.Cl` were 96%, 2% and 69%.
For the compound `Cc1cccc2nc(-c3ccc(-c4ccc(CN5CCCCC5)cc4)cc3)[nH]c12.O=C(O)C(F)(F)F`, the Inhibition with Plasmodium falciparum [1] was found to be 100%; in the assay on Plasmodium falciparum [2], 99%; in the assay on HepG2, 27%.
